# PubChem BioAssay
# Calls of active or inactive are those of the source. Cut-off read from the data, not from the text of the source: active = inhibition above about 33%; inactive = the rest.
# Experiment: VP16 transactivation reporter inhibitors, counter-screen for LRH-1 inverse agonist project, cell-based, luminescence, high throughput (AID 651615)
# Conditions: Gal4-VP16 luciferase reporter cells, at 3.6 µM, stronger effect = higher value
row,SMILES,inhibition
1,CC(C)C(=O)N1CCN(c2ccc(NC(=O)c3ccc([N+](=O)[O-])o3)cc2)CC1,-4.74% (inactive)
2,S=C(NCCc1ccccc1)Nc1cccc2cnccc12,42.3% (active)
3,CCn1c2ccccc2c2cc(/C=N/n3c(C)nnc3C)ccc21,-25% (inactive)
4,COc1ccc(NC(=O)CSc2sc3c(O)cc(=O)[nH]c3c2C#N)c(OC)c1,2.48% (inactive)
5,O=C(c1ccc([N+](=O)[O-])o1)N1CCc2ccccc21,-36.3% (inactive)
6,CC(C)c1ccc(NC(=O)CSc2nc(=O)[nH]c3c2CCCC3)cc1,-10.5% (inactive)
7,COc1ccc(S(=O)(=O)Nc2ccc(CC#N)cc2)cc1,-0.34% (inactive)
8,OC[C@@H]1CN(Cc2ccc(-c3ccccc3)cc2)C[C@H](n2cnc3c(NCc4ccco4)ncnc32)O1,33.6% (active)
9,CN1c2ccccc2C(C)(C)C12C=Nc1c(cc(N3CCOCC3)c3ccccc13)O2 (stereo not given),4.98% (inactive)
10,O=C(COC(=O)c1ccc(Br)cc1)Nc1ccccc1Br,1.81% (inactive)
11,COc1cc(N)c(Cl)cc1C(=O)OCC(=O)N1c2ccccc2NC(=O)C1(C)C,-12.3% (inactive)
12,CCC(=O)N1CCN(c2ccc(Cl)cc2NC(=O)c2ccc([N+](=O)[O-])o2)CC1,4.86% (inactive)
13,Cn1cccc1C(=O)OCC(=O)NCCCc1ccccc1,-22% (inactive)
14,Cc1cc(/C=N/n2cnnc2)c(C)n1-c1ccc(OCc2ccc(Cl)cc2)cc1,31.2% (active)
15,Cc1cc(N2CCN(c3nc4ccccc4s3)CC2)n2ncnc2n1,50.3% (active)
16,COc1cc(OC)cc(C(=O)N[C@H](C(=O)OCC(=O)Nc2ccc3c(c2)OCO3)C(C)C)c1,-4.48% (inactive)
17,Cn1c2c(c(=O)n(C)c1=O)C(C(F)(F)F)(C(F)(F)F)N=C(CCC1CCCCC1)N2,41.1% (active)
18,Cc1cc(S(=O)(=O)NCc2ccncc2)c(C)cc1Br,41.4% (active)
19,CSCc1c(C(=O)Nc2ccccc2N2CCOCC2)oc2ccccc12,14.2% (inactive)
20,Cc1cc(OCC(=O)NCc2cccnc2)c2c(C)c(C)c(=O)oc2c1,-8.94% (inactive)

row,SMILES,inhibition
1,COc1ccc(C(=O)Nc2cnccn2)cc1[N+](=O)[O-],4.88% (inactive)
2,Fc1ccc(Br)cc1SCCc1ccncc1,-2.36% (inactive)
3,CCC(C)n1c(SCC(=O)NCCc2ccc(S(N)(=O)=O)cc2)nc2ccsc2c1=O (stereo not given),-3.41% (inactive)
4,O=C(Nc1ccc(F)cc1)C(c1cc2ccccc2o1)N1CCN(c2cccc(C(F)(F)F)n2)CC1 (stereo not given),16.1% (inactive)
5,COc1cc(C2CC(=O)c3c([nH]c(C(=O)OCCOC(C)C)c3C)C2)cc(OC)c1OC (stereo not given),43.3% (active)
6,COc1ccc(/C=N/n2c(SC)nnc2-c2ccccc2)c(OC)c1OC,-31.8% (inactive)
7,Cc1ccc(NNC(N)=S)cc1Cl,1.11% (inactive)
8,COc1ccc(N2CCN(C(=O)CSc3nnc(-c4cc5ccccc5cc4O)n3C)CC2)cc1,13.6% (inactive)
9,Cc1ccc(/C=C/S(=O)(=O)NCC(=O)OCC(=O)Nc2c(F)cccc2F)cc1,-18.4% (inactive)
10,CCN(CC)CC(=O)Nc1ccc(-c2nc3cc(NC(=O)CN(CC)CC)ccc3o2)cc1,-0.95% (inactive)
11,COC(=O)c1ccc(NC(=O)CN2CCN(S(=O)(=O)c3cc(Cl)ccc3OC)CC2)cc1,7.76% (inactive)
12,CCc1ccccc1NC(=O)CSc1nnc([C@@H](NC(=O)OC(C)(C)C)C(C)CC)o1 (stereo not given in full),4.95% (inactive)
13,CS(=O)(=O)N1Cc2cc(C(=O)NCC3CC3)nc(-c3cccc(-c4cccnc4)c3)c2[C@@H]1CCO,-12.3% (inactive)
14,Cc1cccc(NC(=O)COC(=O)Cc2cccs2)c1C,14.1% (inactive)
15,NC(=O)COc1ccc2c3c(c(=O)oc2c1)CCCCC3,0.54% (inactive)
16,COCCSc1ccccc1C(=O)NCc1ccc2c(c1)OCO2,2.27% (inactive)
17,Cc1cc(-c2nnc(SCC(=O)Nc3cccc(C)c3C)n2N)n[nH]1,-4.91% (inactive)
18,CCc1ccccc1NC(=O)CSc1nnc([C@@H](NC(=O)OC(C)(C)C)C(C)C)o1,0.4% (inactive)
19,CC1(c2ccc3ccccc3c2)NC(=O)N(CC(=O)N2CCN(Cc3ccc(C#N)cc3)CC2)C1=O (stereo not given),53.5% (active)
20,Cc1cc(OCC(=O)Nc2nccs2)c2c(C)cc(=O)oc2c1,-19.8% (inactive)
